IFI data for 58 compounds are collected here from ChEMBL document CHEMBL1157539, “Thousands of chemical starting points for antimalarial lead identification” (Nature, 2010).

In all, about 13,000 compounds were measured (“IFI”: median about 4, highest 2% from about 17 on). What follows is part of a selection rich in the highest values, with near analogues and random picks from the rest.

The nature of this test: GSK_TCMDC: Inhibition Frequency Index (IFI). The number of non-kinase HTS assays where a compound showed > 50 % inhibition, expressed as a percentage of the number of such assays in which the compound was tested. Type of test: functional.
Regarding `Fc1ccc2[nH]c(-c3cccc(-c4ccc(CNCC5CCCO5)cc4)c3)nc2c1` (stereo not drawn), the IFI worked out at 5.88%.
The compound `CC(C)(C)c1ccc(CN2CCC(NC(=O)c3ccc(-c4cccc(F)c4)s3)CC2)cc1` came in with an IFI of 12.5%.
To `CCN(CC)CCOc1ccc(C(O)(C#CC(O)(c2ccccc2)c2ccc(OCCN(CC)CC)cc2)c2ccccc2)cc1` (stereo not drawn) belongs 6.52%; to `CCN(CC)CCN(Cc1ccc(-c2ccc(C(F)(F)F)cc2)cc1)C(=O)Cn1c(CCc2c(F)ccc(F)c2F)nc(=O)c2ccccc21`, 9.09%.
In the case of `C[C@H](Cc1ccc(C[C@@H](C)NCC(O)c2cc(Cl)c(N)c(Cl)c2)cc1)NCC(O)c1cc(Cl)c(N)c(Cl)c1` (stereo partly drawn) it was 9.35%.
In the case of `COc1ccc(O)c(C(=O)c2cc(C#N)c(=O)n(-c3ccc(Oc4ccccc4)cc3)c2)c1` it was 3.52%.
As for `CC(C)CCCC(C)(C)NC[C@@H](O)[C@H](Cc1ccccc1)NC(=O)c1cccc(OCC2CC2)c1`, the IFI came out at 18.6%.
In the case of `O=C(/C=C/c1ccc(Cl)c(Cl)c1)NC1CCC(CN2CCC(c3nc4cccnc4[nH]3)CC2)CC1` (stereo not drawn) it was 4.96%.
`O=S(=O)(NCCN1CCCC1)c1cccc(-c2ccc(CNCc3ccccc3)cc2)c1` had an IFI of 5.88%.
In the case of `COc1ccc(-c2ccc(NC(=O)c3cccc(Cl)c3)cc2)cc1CN1CCN(C)CC1`, the IFI is 7.84%.
In turn, `O=C(Nc1ccc(Oc2ccc(OC(F)(F)F)cc2)cc1)c1ccco1` gave an IFI of 5.22%.
To `O=C(Nc1ccc(OC(F)(F)F)cc1)Nc1ccc([N+](=O)[O-])cc1` belongs 20.1%; to `C[C@H](Cc1ccc(OCCCCOc2ccc(C[C@@H](C)NC[C@H](O)c3cccc(Cl)c3)cc2)cc1)NC[C@H](O)c1cccc(Cl)c1`, 11.6%.
To `Cc1cc(N[C@@H](Cc2ccccc2)C(=O)NCc2cccc(F)c2)nc(NCc2ccccc2C)n1` belongs 4.88%.
To `COC(=O)c1ccc2nc(-c3cc(-c4cccc(-c5ccccc5)c4)cnc3N)[nH]c2c1` belongs 2.94%; to `CC1(C)N=C(N)N=C(N)N1OCCCCON1C(N)=NC(N)=NC1(C)C`, 1.44%.
`FC(F)(F)COc1ccc2ccccc2c1CNCCCCCCNCc1c(OCC(F)(F)F)ccc2ccccc12` displayed an IFI of 14.9%.
For the compound `CCCN(CCC)C(=O)c1cc(C(=O)N[C@@H](Cc2ccccc2)[C@H](O)CNC(C)(C)c2cccc(OC)c2)cc(N2CCCCS2(=O)=O)c1`, the IFI worked out at 3.62%.
In the case of `FC(F)(F)COc1ccc(CCNCCCCNCCc2ccc(OCC(F)(F)F)c3ccccc23)c2ccccc12` it was 20.3%.
Compound `O=C(NC1CC1)c1cnc(N2CCC(Cc3ccccc3)CC2)c(Cl)c1` displayed an IFI of 9.52%.
Compound `C[C@@H]1CC[C@H](NC(=O)[C@H](CC2CCCC2)NC(=O)N2CCNCC2)C(=O)CN1S(=O)(=O)c1ccccn1` gave an IFI of 5.93%.
To `Cc1ccc(Nc2nccc(Nc3ccc4c(c3)nc(Nc3cc(C(C)(C)C)on3)n4C)n2)cc1S(C)(=O)=O` belongs 7.63%; to `Cc1cccc(N2CCN(C3CCC(NC(=O)c4cc5ccccc5[nH]4)CC3)CC2)c1C` (stereo not drawn), 22.9%.
In the case of `C#CCCOc1ccc2ccccc2c1CNCCCCCCNCc1c(OCCC#C)ccc2ccccc12` it was 12.8%.
Compound `CC(C)C[C@H](Nc1ccnc(NCC2CCCCC2)n1)C(=O)NCCOc1ccccc1` showed an IFI of 13%.
In the case of `O=C(/C=C/c1ccc(Cl)cc1)NCCCCCN1CCCN(C(=O)Nc2ccc(Cl)c(C(F)(F)F)c2)CC1` it was 14.3%; in that of `Cc1ccc2[nH]c(-c3cc(-c4ccc(CO)cc4)cnc3N)nc2c1`, 5.51%.
For `COc1ccc2nccc([C@@H](O)CN3CCC(NCc4ccc5nc[nH]c(=O)c5c4)CC3)c2c1`, the IFI was 0%.
`Fc1ccc2[nH]cc(CCNCc3ccc(-c4cccc(-c5nc6ccccc6[nH]5)c4)cc3)c2c1` came in with an IFI of 17.8%.
For the compound `Cc1cccc(Nc2nc(N[C@@H]3CCCNC3)nc3cc[nH]c(=O)c23)c1`, the IFI worked out at 16.7%.
To `Cc1cc(N2CCCC2)nc(Nc2ccc(NC(=O)Nc3ccccc3)cc2)n1` belongs 16.2%; to `CCCCSc1ccc(CNCCCCCCNCc2ccc(SCCCC)c3ccccc23)c2ccccc12`, 14.8%; to `CCCCCCCc1c(C)nc2cc(OC)ccc2c1O`, 0%.
To `Cc1[nH]c(C)c(-c2ccc(OCc3ccc(F)cc3)nc2)c(=O)c1Br` belongs 3.57%; to `COc1ccc(CCN(C)CCOc2ccc(NC(=O)c3cccc4cc5ccccc5nc34)cc2)cc1OC`, 6.67%; to `COc1ccc(OCCCON2C(=N)N=C(N)NC2(C)C)cc1`, 2.88%.
`CO/C(=C\C=C\c1cc2cc(Cl)c(Cl)cc2[nH]1)C(=O)NCCCNC12CC3CC(CC(C3)C1)C2` returned an IFI of 21.1%.
The compound `O=C(/C=C/c1ccc(C(F)(F)F)cc1)NCCCCCN1CCCN(C(=O)Nc2ccc(Cl)c(C(F)(F)F)c2)CC1` gave an IFI of 18.8%.
In turn, `CN1CCN(CCCN(Cc2ccc(-c3ccc(CNCCc4ccccc4)cc3)cc2)C(=O)c2cccs2)CC1` displayed an IFI of 9.03%.
The compound `CCn1c(-c2nonc2N)nc2c(-c3cccc(NC(=O)NC45CC6CC(CC(C6)C4)C5)c3)ncc(OCCCN)c21` yielded an IFI of 16.7%.
In the case of `CCn1c(-c2nonc2N)nc2c(-c3cccc(NC(=O)Nc4ccc(C#N)cc4)c3)ncc(OCCCN)c21` it was 15.7%; in that of `COc1ccc(Cn2c(Nc3cccc(C(F)(F)F)c3)nc3cc(C(=O)NCCCN(C)C)ccc32)cc1Cl`, 2.14%.
In the case of `CCc1cn(CC(=O)N(CCOc2ccc(-c3ccc(C(F)(F)F)cc3)cc2)CCN(CC)CC)c(SCc2ccc(F)cc2)nc1=O` it was 6.34%.
In turn, `O=C(Nc1ccc(N2CCC(Nc3ccccn3)CC2)cc1)c1cnc(Cl)c(Cl)c1` returned an IFI of 17.4%.
As to `CCN(CC)CCNC(=O)c1ccc(NC(=O)c2oc3c(Cl)cccc3c2C)cc1`, the IFI was 4.76%.
The compound `Nc1cccc(CNCc2cccc(-c3ccc(-c4nc5ccccc5[nH]4)cc3)c2)c1` yielded an IFI of 3.81%.
To `c1ccc2oc(-c3cc4ccncc4cc3OC3CCNCC3)cc2c1` belongs 8.77%; to `CC(Cc1ccc(OCCN2CCN(c3cccc(Cl)c3)CC2)cc1)NCC(O)c1cccc(C(F)(F)F)c1` (stereo not drawn), 17.2%.
In the case of `CC1(C)NC(N)=NC(=N)N1OCc1cccs1` it was 1.43%; in that of `CCOC(=O)c1ccc(-c2cnc(N)c(-c3nc4cccc(C)c4[nH]3)c2)cc1`, 0.69%.
Compound `CC(C)N1CCN(C(CN2CCN(CCCOc3ccccc3-c3ccccc3)CC2)c2ccc(F)cc2)CC1` (stereo not drawn) registered an IFI of 13.5%.
To `N#Cc1cccc(CN2CCCN(Cc3ccc(C(=O)Nc4ccc(Cl)cc4)cc3)CC2)c1` belongs 7.87%; to `Cc1cc(C)c(CON2C(=N)N=C(N)NC2(C)C)cc1C`, 3.57%; to `Oc1ccc(CCNc2nc(NCCCOc3ccccc3-c3cccnc3)nc(N3CCNCC3)n2)cc1`, 6.9%.
To `COc1ccc(C=NN=c2cc(C)[nH]c3ccc(C)cc23)c2ccccc12` belongs 7.09%; to `CCCn1c(O)nnc1SCC(=O)Nc1cc(C(F)(F)F)ccc1Cl`, 1.57%; to `COc1cc(C(=O)N2CCOC(CCN3CCC[C@H]3C(=O)Nc3ccccc3)(c3ccc(Cl)c(Cl)c3)C2)cc(OC)c1OC` (stereo partly drawn), 4.83%.
In the case of `NC1=NC2(CCCCC2)N(OCCCCCCCCNc2nc(N)nc(N)n2)C(N)=N1` it was 1.44%.
